Paper PMC11062922 (Nature Chemical Biology, 2023)
Where two headings read alike, the source gives them in different places.

Experiments:
Set-up in all cases: species or system human, MV4-11 + K-562 + COLO205 + SK-N-BE2 + OVCAR-8
MAP3K1 = conditions: read-out: apparent Kd, compound concentrations: 100 nM and 1000 nM (sheet 'Samples'), n = 1
MAP4K5 = conditions: read-out: apparent Kd; compound concentrations: 100 nM and 1000 nM (sheet 'Samples'), CATDS: 0.32149724662749601; n = 1
PLK1 = conditions: read-out: apparent Kd, compound concentrations: 100 nM and 1000 nM (sheet 'Samples'), n = 1
SLK = conditions: read-out: apparent Kd, compound concentrations: 100 nM and 1000 nM (sheet 'Samples'), n = 1
STK10 = conditions: read-out: apparent Kd, compound concentrations: 100 nM and 1000 nM (sheet 'Samples'), n = 1
MAP3K6 = conditions: read-out: apparent Kd; compound concentrations: 100 nM and 1000 nM (sheet 'Samples'), CATDS: 0.469017197153689; n = 1
MAPK11 = conditions: read-out: apparent Kd, n = 1
MAPK10 = conditions: read-out: apparent Kd, n = 1
MAPK14 = conditions: read-out: apparent Kd, n = 1
MAPK9 = conditions: read-out: apparent Kd; compound concentrations:100 nM and 1000 nM (sheet 'Samples'); n = 1
MAPKAPK2 = conditions: read-out: apparent Kd, n = 1
NQO1 = conditions: read-out: apparent Kd; compound concentrations:100 nM and 1000 nM (sheet 'Samples'); n = 1
MAP2K5 = conditions: read-out: apparent Kd; compound concentrations:100 nM and 1000 nM (sheet 'Samples'); n = 1
PBK = conditions: read-out: apparent Kd; compound concentrations:100 nM and 1000 nM (sheet 'Samples'); n = 1
PTK6 = conditions: read-out: apparent Kd; compound concentrations:100 nM and 1000 nM (sheet 'Samples'); n = 1
RIPK2 = conditions: read-out: apparent Kd; compound concentrations:100 nM and 1000 nM (sheet 'Samples'); n = 1
RIPK3 = conditions: read-out: apparent Kd; compound concentrations:100 nM and 1000 nM (sheet 'Samples'); n = 1
SIK2 = conditions: read-out: apparent Kd; compound concentrations:100 nM and 1000 nM (sheet 'Samples'); n = 1
JAK2 = conditions: read-out: apparent Kd; compound concentrations:100 nM and 1000 nM (sheet 'Samples'); n = 1
PIM2 = conditions: read-out: apparent Kd; compound concentrations:100 nM and 1000 nM (sheet 'Samples'); n = 1
MAPK8 = conditions: read-out: apparent Kd; compound concentrations:100 nM and 1000 nM (sheet 'Samples'); n = 1
NLK = conditions: read-out: apparent Kd; compound concentrations:100 nM and 1000 nM (sheet 'Samples'); n = 1
PIP4K2C = conditions: read-out: apparent Kd; compound concentrations:100 nM and 1000 nM (sheet 'Samples'); n = 1
MAP2K1 = conditions: read-out: apparent Kd; compound concentrations:100 nM and 1000 nM (sheet 'Samples'); n = 1
PIK3C2A = conditions: read-out: apparent Kd; compound concentrations:100 nM and 1000 nM (sheet 'Samples'); n = 1
PIK3C3 = conditions: read-out: apparent Kd; compound concentrations:100 nM and 1000 nM (sheet 'Samples'); n = 1
RIOK2 = conditions: read-out: apparent Kd; compound concentrations:100 nM and 1000 nM (sheet 'Samples'); n = 1
[1] = compound concentrations:100 nM and 1000 nM (sheet 'Samples')

With `COc1cc2ncn(-c3cc(OCc4ccccc4Cl)c(C(N)=O)s3)c2cc1OC` [GW852849X] as the compound, how does the potency estimated from few doses (MAP3K1; CATDS: 0.14122884829610699) read?
Its potency estimated from few doses is 1950 nM.

And the potency estimated from few doses (MAP4K5)?
Its potency estimated from few doses is 184 nM.

What about the potency estimated from few doses (PLK1; CATDS: 0.55429480894525696) of the same compound?
Its potency estimated from few doses is 68.2 nM.

And the potency estimated from few doses (SLK; CATDS: 0.14112272983739199)?
The potency estimated from few doses was 1960 nM.

And the potency estimated from few doses (STK10; CATDS: 0.168955384509856)?
Its potency estimated from few doses is 1000 nM.

Which potency estimated from few doses (MAP3K6) does the source give for `Cl.Nc1c(C(=O)c2cccc(-c3ccncc3)c2)cnn1-c1ccc(F)cc1` [RO1165037-001] here?
The potency estimated from few doses was 1810 nM.

And the potency estimated from few doses (MAPK11; compound concentrations: 100 nM and 1000 nM (sheet 'Samples'), CATDS: 0.53536571927793597)?
The potency estimated from few doses was 1390 nM.

Which potency estimated from few doses (MAPK10; [1]) does the source give for `Cl.Cn1c(=O)c(Oc2ccccc2F)cc2cnc(NC3CCOCC3)nc21` [RO3304805-001] here?
Its potency estimated from few doses is 1050 nM.

And the potency estimated from few doses (MAPK14; [1])?
Its potency estimated from few doses is 58.4 nM.

And the potency estimated from few doses (MAPK9)?
Its potency estimated from few doses is 484 nM.

What about the potency estimated from few doses (MAPKAPK2; [1]) of the same compound?
The potency estimated from few doses was 73.7 nM.

And the potency estimated from few doses (NQO1)?
The potency estimated from few doses was 1480 nM.

`CNC(=O)Oc1cc(C)c(/C=C/c2cncc(C(=O)NC)c2)c(C)c1` [GW432441X] was tested. Which potency estimated from few doses (MAP2K5) did it give?
Its potency estimated from few doses is 231 nM.

What about the potency estimated from few doses (PBK) of the same compound?
The potency estimated from few doses was 1680 nM.

What about the potency estimated from few doses (PTK6) of the same compound?
The potency estimated from few doses was 45.3 nM.

What about the potency estimated from few doses (RIPK2) of the same compound?
Its potency estimated from few doses is 28.1 nM.

And the potency estimated from few doses (RIPK3)?
The potency estimated from few doses was 399 nM.

What about the potency estimated from few doses (SIK2) of the same compound?
Its potency estimated from few doses is 1320 nM.

`C[C@@H](Oc1cc(-n2cnc3cc(-c4ccnc(NCCS(C)(=O)=O)c4)ccc32)sc1C(N)=O)c1ccccc1Cl` [GSK907232A] was tested. Which potency estimated from few doses (MAP3K1; CATDS: 0.38790530075406598) did it give?
The potency estimated from few doses was 80.6 nM.

What about the potency estimated from few doses (PLK1; CATDS: 0.48589470973507998) of the same compound?
The potency estimated from few doses was 53.6 nM.

And the potency estimated from few doses (SLK; CATDS: 0.160364449090587)?
The potency estimated from few doses was 1330 nM.

What about the potency estimated from few doses (STK10; CATDS: 0.19500034290566101) of the same compound?
The potency estimated from few doses was 534 nM.

Which results are given for `Cc1ccc(NC(=O)c2cccc(N3CCCCC3)c2)cc1-c1ccc(C(=O)NCC2CC2)cc1` [GSK1917008A]?
potency estimated from few doses (MAPK11; compound concentrations: 100 nM and 1000 nM (sheet 'Samples'), CATDS: 0.21712264720535299): 591 nM; potency estimated from few doses (MAPK14; compound concentrations: 100 nM and 1000 nM (sheet 'Samples'), CATDS: 0.45448285689505602): 64.8 nM; potency estimated from few doses (MAPKAPK2; compound concentrations: 100 nM and 1000 nM (sheet 'Samples'), CATDS: 0.455787440841948): 64.5 nM

Which potency estimated from few doses (JAK2) does the source give for `CC(=O)N[C@@H](Cc1ccc(OP(=O)(O)O)cc1)C(=O)N[C@H]1CCC(=O)N2CCC[C@@H](C(=O)NCc3ccccc3)N2C1=O` [RO0324253-000] here?
The potency estimated from few doses was 712 nM.

What about the potency estimated from few doses (PIM2) of the same compound?
The potency estimated from few doses was 1770 nM.

How did the potency estimated from few doses (MAPK10; compound concentrations: 100 nM and 1000 nM (sheet 'Samples'), CATDS: 0.51132000357216201) turn out when `O=C(O)/C=C/C(=O)O.OCCCNc1nccc(-c2c(-c3ccc(F)cc3)nn3cc(C(F)(F)F)ccc23)n1` [GW569293E] was run?
Its potency estimated from few doses is 1430 nM.

And the potency estimated from few doses (MAPK14; compound concentrations: 100 nM and 1000 nM (sheet 'Samples'), CATDS: 0.48917036256560797)?
The potency estimated from few doses was 1570 nM.

How did the potency estimated from few doses (MAPK11; [1]) turn out when `Cl.Cn1c(=O)c(Oc2ccc(F)cc2F)cc2cnc(N[C@H]3CC[C@H](O)CC3)nc21` [RO3305413-001] was run?
The potency estimated from few doses was 806 nM.

And the potency estimated from few doses (MAPK14; [1])?
The potency estimated from few doses was 5.68 nM.

What about the potency estimated from few doses (MAPK8) of the same compound?
The potency estimated from few doses was 75.9 nM.

And the potency estimated from few doses (MAPK9)?
Its potency estimated from few doses is 26.4 nM.

What about the potency estimated from few doses (MAPKAPK2; [1]) of the same compound?
The potency estimated from few doses was 4.66 nM.

What about the potency estimated from few doses (NLK) of the same compound?
The potency estimated from few doses was 199 nM.

And the potency estimated from few doses (PIP4K2C)?
The potency estimated from few doses was 791 nM.

What does the source list for `O=C1NC(=O)C(c2ccc(Cl)cc2)=C1Nc1cccc(Cl)c1` [SB-317651]?
potency estimated from few doses (MAP2K1): 1860 nM; potency estimated from few doses (PIK3C2A): 2450 nM; potency estimated from few doses (PIK3C3): 1570 nM; potency estimated from few doses (PIM2): 1320 nM; potency estimated from few doses (RIOK2): 1500 nM
